Experimental data as given in ChEMBL document CHEMBL1201862, “PubChem BioAssay data set” (2004).
Screen size: about 56,000 sequences; about 4,700 (8.4%) were called active. Rule as the data show it: active = GI50 up to about 1.1 µM and inactive = higher. The entries come from a sample that favours actives as a whole. Potency and affinity values are given separately.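 Briefly, cells in 96-well plates were exposed to five compound concentrations for 48 h, and endpoints were estimated by linear interpolation. GI50 marks 50% less growth.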

tested on: NCI-H460; experiment: NCI tumour cell line growth inhibition, 48 h

Substance | GI50 [nM]
cis-Bis[[(trimethylsilyl)methyl]amino]tetrachloroplatinum(IV), CHEMBL2146191 | 9770
[Bis(aminomethyl)tetramethylenesilane]tetrachloropaltinum(IV), CHEMBL2146189 | 314
[Bis(aminomethyl)ethylmethylsilane]tetrachloroplatinum(IV), CHEMBL2146192 | 774
[Bis(aminomethyl)dimethylsilane]tetrachloroplatinum(IV), CHEMBL2146190 | 577
[Bis(aminomethyl)pentamethylenesilane]dichloropaltinum(II), CHEMBL2146202 | 312
[Bis(aminomethyl)tetramethylenesilane]dichloropaltinum(II), CHEMBL2146205 | 2640
[Bis(aminomethyl)dimethylsilane]dichloroplatinum (II), CHEMBL2146201 | 3370
mu-(1,7-nanodiamine-N,N')bis-(cis-aminedichloroplatimum (II)), CHEMBL2146215 | 1610
[Bis(aminomethyl)diethylsilane]tetrachloroplatinum(IV), CHEMBL2146203 | 438
[Bis(aminomethyl)pentamethylenesilane]tetrachloropaltinum(IV), CHEMBL2146204 | 206
CISPLATIN, CHEMBL11359 | 579
